# Data taken from PubChem BioAssay (EPA / NIEHS).
# Records with an inconclusive call do not appear. Active and inactive are the calls of the source. Rule for the calls: active = hit-call score of the fitted dose curve at least 0.9, where 1 is the maximum; inconclusive = response in the unintended direction; inactive = score below 0.9.
# Experiment: ACEA_AR_agonist_AUC_viability: ACEA Biosciences xCELLigence Real-Time Cell Analysis on Androgen Receptor Agonism for Viability (AID 2283775);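 for AC50: viability read 80 hours after compound addition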
# Summary of the method: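 22Rv1 cells; impedance growth kinetics; 8-pt 1:4 dilutions from 100 uM top final, ≤0.5% DMSO; n = 2; 80 h read; AUC viability, loss-of-signal vs DMSO.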
SMILES,outcome,AC50
c1ccc2n[nH]nc2c1,inactive,
CCN(Cc1cccnc1)C(=O)c1cccc(Cl)c1[C@]1(C)C(=O)N(Cc2ccc(OC)cc2OC)c2ccc(Cl)cc21,,23.8 µM (active)
OC12N=C(c3ccccc3)SC1Cc1cc(Cl)ccc12 (stereo unspecified),,83.3 µM (active)
CCCCCCCCOC(=O)c1cc(O)c(O)c(O)c1,,35.3 µM (active)
C[C@]12CC[C@@H]3c4ccc(O)cc4CC[C@H]3[C@@H]1CC[C@H]2O,,90.7 µM (active)
Cc1cc2c(cc1C(F)(F)F)N(C(=O)Nc1ccc(Oc3cccnc3C)nc1)CC2,,17.1 µM (active)
CC(C)(O)c1ccc(CNC(=O)c2cccnc2Oc2ccc3nonc3c2)cc1,inactive,
NC(=O)c1nc(-c2cccc(-c3cc(F)ccc3OCC(F)(F)C(F)(F)F)c2)n[nH]1,,24.6 µM (active)
O=c1[nH]sc2ccccc12,,14.1 µM (active)
Cc1occc1C(=O)Nc1ccc(C(=O)N2CCC(F)(F)/C(=C\C(=O)N3CCC(N4CCCCC4)CC3)c3ccccc32)cc1,,31.2 µM (active)
CCCCCc1ccc(N)cc1,,50 µM (active)
CN(C)c1ccc(C(=C2C=CC(=[N+](C)C)C=C2)c2ccc(N(C)C)cc2)cc1,,0.281 µM (active)
O=C(O)Cc1cc(I)c(Oc2ccc(O)c(I)c2)c(I)c1,,22 µM (active)
Clc1cc(Cl)c2c(c1)N=C1CCCCCN1C2,inactive,
COc1cccc([C@H](O)C2CCN(CCc3ccc(F)cc3)CC2)c1OC,,50 µM (active)
Cc1oc2c(NC(=O)c3c(Cl)cccc3Cl)cccc2c1C(C)(C)O,,22.8 µM (active)
